This is a sample that favours compounds with a hit; in the whole collection about 10% have one here.
BAZ2B block: qHTS Assay for Inhibitors of BAZ2B. Bromodomain adjacent to zinc finger domain protein 2B (Homo sapiens), Q9UIF8. AlphaScreen BAZ2B-H3K14Ac peptide displacement. Potency, µM (top dose mostly 114 µM), most hits filed as inhibitors. 360,000 tested, 4.4% active; further: nearly all actives have a fitted effect of over 60% in size
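Complex of BAZ2B and biotin-H3K14Ac (50 nM apiece) forms over 30 min at RT, then faces library compounds up to 110 uM for another 30 min; AlphaScreen beads added, 20 min dark incubation, luminescence read.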
G9a inh: qHTS Assay for Inhibitors of Histone Lysine Methyltransferase G9a; G9a H3K9 monomethylation, AlphaScreen, 2 h; Potency, µM (highest dose often 102 µM), hits mostly inhibitors; 350,000 tested, 8.8% active; further: nearly all actives have a fitted effect of over 75% in size
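AlphaScreen detection with an anti-monomethyl H3K9 antibody quantified product after a 2 h room-temperature reaction containing 500 nM biotinylated H3K9 peptide, 20 µM SAM and 20 nM enzyme, which had been preincubated 15 min with compound.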
GLS inh: qHTS for Inhibitors of Glutaminase (GLS); GLS enzymatic activity, qHTS titration; Potency, µM (series often up to 45.5 µM), usual class: inhibitors; 410,000 tested, 0.21% active; AID 624170, 2012
Target sequence (O94925 whole entry, looked up): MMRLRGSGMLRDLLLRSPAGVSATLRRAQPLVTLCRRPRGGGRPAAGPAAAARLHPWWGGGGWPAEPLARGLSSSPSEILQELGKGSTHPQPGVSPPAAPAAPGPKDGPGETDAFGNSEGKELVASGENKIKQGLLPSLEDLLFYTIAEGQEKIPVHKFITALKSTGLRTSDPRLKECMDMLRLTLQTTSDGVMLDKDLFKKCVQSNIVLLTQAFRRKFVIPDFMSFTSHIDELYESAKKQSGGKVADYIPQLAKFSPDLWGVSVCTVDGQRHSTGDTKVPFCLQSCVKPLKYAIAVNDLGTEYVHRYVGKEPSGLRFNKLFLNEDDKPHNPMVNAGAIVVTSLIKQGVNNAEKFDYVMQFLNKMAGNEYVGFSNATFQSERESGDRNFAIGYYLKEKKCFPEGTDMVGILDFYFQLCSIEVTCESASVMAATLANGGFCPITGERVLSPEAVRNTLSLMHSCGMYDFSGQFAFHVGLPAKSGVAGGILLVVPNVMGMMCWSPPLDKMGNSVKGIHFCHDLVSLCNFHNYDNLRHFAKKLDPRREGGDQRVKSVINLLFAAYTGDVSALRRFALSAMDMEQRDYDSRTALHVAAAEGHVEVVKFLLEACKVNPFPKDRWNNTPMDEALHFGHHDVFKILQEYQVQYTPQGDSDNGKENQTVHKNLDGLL
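Glutamate formation by hKGA was monitored fluorometrically using coupled glutamate oxidase, HRP and Amplex Red. Substrate was added as 1 mM L-glutamine solution; incubation was 30 min at RT after an initial read.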
HP1b binding inh: HTS for Inhibitors of HP1-beta Chromodomain Interactions with Methylated Histone Tails. Chromobox protein homolog 1 (Homo sapiens), P83916. AlphaScreen HP1-beta / biotin-H3K9me3 peptide binding. Potency, µM (top dose mostly 114 µM), actives largely listed as inhibitors. 390,000 tested, 0.56% active; further: nearly all actives have a fitted effect of over 70% in size
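HP1-beta protein (50 nM final) preincubated 30 min at room temperature with biotinylated H3(1-18)K9me3 peptide (50 nM) in PBS pH 7.4, 0.01% Tween-20, then compound added for 30 min. AlphaScreen streptavidin donor/nickel chelate acceptor beads (10 ug/mL final), 30 min dark, luminescence read.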
JMJD2A Tudor: qHTS Assay for Inhibitors of JMJD2A-Tudor Domain; AlphaScreen JMJD2A-Tudor / H3K4me3 peptide binding; Potency, µM (series often up to 114 µM), actives largely listed as inhibitors; 390,000 tested, 4.4% active; further: nearly all actives have a fitted effect of over 50% in size
Each line names hits and unclear results; the compound was inactive in the other large screens; ! = not active in a repeat. The call rests on the fitted dose curve; in most records, active means well fitted curve in the direction sought with a large enough effect; inconclusive means small, poorly fitted or top-dose-only effect, or another doubt; inactive means no such curve, though single readings can be large; an effect the other way counts as inactive or inconclusive.

CN(C)c1ccc(P(=O)(OC2CCCCC2)C(O)c2ccccn2)cc1 (stereo not drawn)	BAZ2B block 44.7µM, JMJD2A Tudor inconclusive (no result: G9a inh)
CC(C)(C)c1ccc(S(=O)(=O)N2CCC(Oc3ccc(-n4cnnn4)cc3)CC2)cc1	none
CCCCn1c(SCC(=O)OCC)nc2c1c(=O)[nH]c(=O)n2C	G9a inh 10µM
CCOc1cc(/C=C2\SC(=S)N(C(C(=O)O)c3ccccc3)C2=O)ccc1O (stereo not drawn)	G9a inh 45µM, GLS inh inconclusive, HP1b binding inh inconclusive
O=C(Nc1ccccc1C(=O)OCc1cc(=O)n2nc(C3CC3)sc2n1)c1cccc(F)c1	none
COc1ccccc1C(=O)Nc1cccc(C(=O)OCc2cc(=O)n3cc(C)sc3n2)c1	none
CC(=O)N1CCc2cc(S(=O)(=O)NC(Cc3ccccc3)C(=O)Nc3cccc(C)c3)ccc21 (stereo not drawn)	G9a inh inconclusive (no result: BAZ2B block)
Cc1cc(C)c(C)c(S(=O)(=O)N2CCC(C(=O)NC3=NCCS3)CC2)c1C	BAZ2B block inconclusive
[O-]/C(=C(\C(=S)Nc1ccc(Cl)cc1)[n+]1ccccc1)c1ccc(OC(F)F)cc1	BAZ2B block inconclusive, G9a inh 11µM, JMJD2A Tudor inconclusive
CCOC(=O)C1C2C=CC3(CN(Cc4ccccc4)C(=O)C13)O2 (stereo not drawn)	none
Cc1ccc(-n2c(Cn3ncc4ccccc4c3=O)n[nH]c2=S)cc1	BAZ2B block inconclusive, G9a inh 7.9µM, JMJD2A Tudor 8.9µM
C[C@H]1CN([C@@H](C)CO)C(=O)Cc2cc(NC(=O)CCN3CCOCC3)ccc2O[C@@H]1CN(C)Cc1ccc(Oc2ccccc2)cc1	JMJD2A Tudor 45µM (no result: BAZ2B block, G9a inh)
Oc1ccc(N2CCN(CC(O)c3ccccc3)CC2)cc1 (stereo not drawn)	G9a inh 8.9µM, HP1b binding inh inconclusive, JMJD2A Tudor 56µM
COC(=O)c1ccc(C2C(C(=O)c3cc4ccccc4o3)=C(O)C(=O)N2c2cc(C)on2)cc1 (stereo not drawn)	G9a inh 45µM, JMJD2A Tudor inconclusive
CCOCCCNC(=O)CCC(=O)NNc1nc2ccccc2c2nc(C)nn12	BAZ2B block inconclusive
CC(=O)Nc1ccc2c(CSc3nnc(-c4cccnc4)n3-c3ccc(C)cc3C)cc(=O)oc2c1	BAZ2B block inconclusive, G9a inh 8.9µM
O=C1CCc2cc([S+](=O)([O-])NC3CCOCC3)ccc2N1	none (no result: BAZ2B block, G9a inh, GLS inh, HP1b binding inh)
CCOC(=O)c1ccc(NC(=O)c2c(NCc3sccc3C)sc3c2CCCCC3)cc1	BAZ2B block 44.7µM, G9a inh 8.91µM, JMJD2A Tudor 56.2µM
COc1ccc(N2CCN(CC(=O)Nc3sccc3C#N)CC2)cc1	BAZ2B block inconclusive
O=C(CC(Nc1ccc(F)cc1)C(=O)O)c1ccccc1 (stereo not drawn)	G9a inh 10µM, GLS inh inconclusive
O=[N+]([O-])c1ccc(NCCCNS(=O)(=O)c2ccccc2)c(Cl)c1	JMJD2A Tudor inconclusive
COCCNC(=O)c1ccc(N2CC3CC(C2)c2cccc(=O)n2C3)c(NC(=O)c2ccc(C(C)(C)C)cc2)c1 (stereo not drawn)	none (no result: BAZ2B block, G9a inh, HP1b binding inh, JMJD2A Tudor)
COc1cc(NC(=O)c2ccccc2)c(OC)cc1NC(=O)CN1C(=O)N(C)C2(CCCCC2)C1=O	BAZ2B block inconclusive, G9a inh 79µM, JMJD2A Tudor inconclusive
Cc1cc(/C=N/n2cnnc2)c(C)n1-c1ccc(OCc2ccc(F)cc2)cc1	BAZ2B block inconclusive, G9a inh inconclusive, HP1b binding inh inconclusive, JMJD2A Tudor 56.2µM
Cc1nc(C)c(C(=O)NNS(=O)(=O)c2ccc3ccccc3c2)s1	G9a inh inconclusive, JMJD2A Tudor 25µM
S=c1[nH]nc(-c2cc(-c3ccco3)[nH]n2)n1-c1ccccc1Cl	BAZ2B block 50.1µM, G9a inh 4.47µM, GLS inh inconclusive, JMJD2A Tudor 89.1µM
C=C(C)COc1ccc(-c2n[nH]c(C)c2-c2ccc(OC)c(OC)c2)c(O)c1	BAZ2B block inconclusive, G9a inh inconclusive, JMJD2A Tudor inconclusive
CN1CCc2c(sc(NC(=O)c3cc4cc([N+](=O)[O-])ccc4s3)c2C(N)=O)C1	BAZ2B block inconclusive, G9a inh 25µM (no result: GLS inh, HP1b binding inh, JMJD2A Tudor)
CC(=O)C1=C(O)C(=O)N(CCc2c[nH]c3ccccc23)C1c1ccc(C)cc1 (stereo not drawn)	G9a inh 44.7µM
COC(=O)c1ccccc1CSc1nsc(C)c1C#N	G9a inh 16µM
Cc1n[nH]c(=O)c2c(NC(=O)CSc3nc4ccccc4c(=O)n3C(C)C)oc(C)c12	G9a inh 56µM
Cc1c(Cl)cccc1NS(=O)(=O)c1cc2c(cc1F)NC(=O)CC2	none (no result: BAZ2B block, G9a inh, GLS inh, HP1b binding inh)
COc1ccccc1C(=O)NC(=O)COC(=O)Cn1[nH]c(=O)c2ccccc2c1=O	none
CCOC(=O)CCNC(C(=O)OCC)c1ccccc1 (stereo not drawn)	BAZ2B block inconclusive, G9a inh inconclusive, HP1b binding inh inconclusive, JMJD2A Tudor 35.5µM
C#CCOCC1CNC(=S)O1 (stereo not drawn)	none (no result: BAZ2B block, G9a inh, HP1b binding inh, JMJD2A Tudor)
CC(C)Oc1cccc(NC(=O)C2CCN(S(=O)(=O)Cc3ccccc3)CC2)c1	BAZ2B block inconclusive
CCOc1ccc2c(c1)nc(C)n2C	none (no result: G9a inh)
CCn1cc(C(=O)O)c(=O)c2cc(F)c(N3CCN(C(=S)NC(=O)c4c(OC)cccc4OC)CC3)cc21	BAZ2B block 56.2µM, G9a inh 35.5µM, JMJD2A Tudor inconclusive
Cn1c(N)c(C(=O)CSc2nnc(-c3cccs3)n2C2CC2)c(=O)[nH]c1=O	G9a inh 50.1µM
O=C(c1ccc(F)cc1)N1CCN(c2ccccn2)CC1	none
CS(=O)(=O)N1CCN(c2ccccc2NC(=O)c2cc3ccccc3o2)CC1	none
COc1ccc(NC(=O)c2cc(-c3ccco3)nc3ccccc23)cn1	BAZ2B block 56µM, GLS inh inconclusive, HP1b binding inh inconclusive, JMJD2A Tudor 40µM
O=C1NC(=S)N/C1=C\c1ccccc1OCc1ccc(C(=O)O)cc1	JMJD2A Tudor 79.4µM (no result: G9a inh)
O=C(COC(=O)C1CC(=O)N(Cc2ccccc2)C1)c1ccc(F)cc1 (stereo not drawn)	none
CCOc1ccc(NC(=O)CN2CCN(CC(=O)Nc3ccccc3OC)CC2)cc1	G9a inh 45µM
Cc1cccc(NC(=S)NNC(=O)CCn2nc(C)c([N+](=O)[O-])c2C)c1	G9a inh inconclusive
CC(C)N(Cc1ccccc1)c1ncnc2c1nnn2C	none
C=CCNCCOc1c(C)cc(C)cc1Cl	none
S=c1[nH]nc(-c2cccnc2)n1/N=C/c1ccccc1	BAZ2B block inconclusive, G9a inh 3.98µM, JMJD2A Tudor 3.55µM
COc1ccc(/C(O)=C2/C(=O)C(=O)N(CCN3CCOCC3)C2c2ccc(C)cc2)cc1 (stereo not drawn)	G9a inh 45µM
Cc1cc(=O)[nH]c2[nH][nH]c(=O)c12	JMJD2A Tudor 6.3µM (no result: BAZ2B block, G9a inh)
CCCOc1ccc(/C(O)=C2/C(=O)C(=O)N(CCOC)C2c2cccnc2)cc1 (stereo not drawn)	G9a inh inconclusive (no result: GLS inh, HP1b binding inh, JMJD2A Tudor)
CCOC(=O)COc1ccc(/C=C/[N+](=O)[O-])c(OCC(=O)OCC)c1	G9a inh 71µM, GLS inh inconclusive
CCCn1c(=O)n(-c2ccccc2)c(=O)c2sc3ccccc3c21	none
CCC(=O)N1CCC1(C)C(=O)Nc1ccc(C)c(C)c1 (stereo not drawn)	none (no result: BAZ2B block, G9a inh, HP1b binding inh, JMJD2A Tudor)
